# Measured values as given in ChEMBL document CHEMBL4513135, “CO-ADD screening of IQOG CSIS (Spain) compounds”.
# In all, about 23,000 compounds went through this assay and about 30 (0.1%) showed an effect of 50% or more. What follows is part of a selection rich in strong results, with near analogues and random picks from the rest. Results with a measured potency or affinity are listed apart.
# Test system: Pseudomonas aeruginosa
# Conditions: Concentration 32 ug.mL-1; ASSAY_TEST Inhibition of Bacterial Growth; detection method Absorption (OD600); MEDIA CAMHB; plate type 384well; NBS; CORNING #3640; time 18 hr
row,Compound,Inhibition
1,CNC(=O)NC1(C(=O)O)CC1c1ccccc1 (configuration not stated),50.33%
2,COc1ccc(C=C2N=C(c3ccccc3)OC2=O)cc1,9.34%
3,CN(N=O)C(=O)NC1(C(=O)O)CC1c1ccccc1 (configuration not stated),47.22%
4,CCCC(C)NNC(=O)Cc1c[nH]c2ccccc12 (configuration not stated),22.46%
5,Cl.N#Cc1cc(C#N)c(N2CCCC2)nc1Cl,9.12%
6,CC(C)NNC(=O)Cc1c[nH]c2ccccc12,53.17%
7,N#Cc1cc(C#N)c(N2CCCC2)nc1N,9.99%
8,COc1ccc(C2c3c(nc4c(c3N)CCCC4)Oc3ccc4ccccc4c32)cc1 (configuration not stated),16.04%
9,COc1cccc(C2c3c(nc4c(c3N)CCCC4)Oc3ccc4ccccc4c32)c1 (configuration not stated),38.82%
10,C#CCN(C)Cc1cc2cc(OCCCCC3CCN(Cc4ccccc4)CC3)ccc2n1C,12.81%
11,N#Cc1cc(C#N)c(N2CCCC2)nc1N1CCCC1,50.45%
12,N#CC1=C(N)Oc2c(ccc3ccccc23)C1c1ccc(O)cc1 (configuration not stated),17.58%
13,CCOC(=O)/C(C#N)=C\c1ccc([N+](=O)[O-])cc1,5.37%
14,CC1=NC(=Cc2ccccc2)C(=O)S1,24.56%
15,COc1ccc(C=C2N=C(c3ccccc3)SC2=O)cc1,50.12%
16,CNC(=O)c1c(Cl)c2cc(OCc3ccccc3)ccc2n1C,34.06%
17,O=C(Cc1c[nH]c2ccccc12)NNCc1ccccc1,23.11%
18,COc1ccc2cc(C3C(C(C)=O)=C(C)Oc4nc5c(c(N)c43)CCC5)c(Cl)nc2c1 (configuration not stated),8.84%
19,C#CCN(C)Cc1cc2cc(OCCC3CCN(Cc4ccccc4)CC3)ccc2n1C.Cl,5.95%
20,Nc1c2c(nc3c1c1ccccc1n3Cc1ccccc1)CCCC2,35.2%
21,C#CCN(C)Cc1cc2cc(OCCCCC3CCN(Cc4ccccc4)CC3)ccc2n1C.Cl,51.07%
22,COC(=O)C1(NC(=O)c2ccccc2)CC1c1ccccc1 (configuration not stated),23.63%
